# PMC5540273 (PLoS ONE, 2017)
# System: PLK3
# Conditions: concentration: 1 μM,replicates: in singlicate; n = 1
# 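Also: KINOMEscan kinase panel screen.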
row,Structure (SMILES),%Inh [%]
1,C[C@@H]1CCN(C(=O)CC#N)C[C@@H]1N(C)c1ncnc2[nH]ccc12,0
2,CN(C)CC(O)COc1ccc(Nc2nccc(-c3cnn4nc(N5CCOCC5)ccc34)n2)cc1 (centres unmarked) [GW767488],35
3,Cc1occc1-c1nc(N)c(OC[C@@H](N)Cc2c[nH]c3ccccc23)cc1-c1cc2c(C)n[nH]c2cn1 [GSK1660450],52
4,Cc1ccc2c(-c3ccncc3)c(-c3ccc(F)cc3)nn2c1.Cl [GW461484],0
5,C[C@H]1Oc2cc(cnc2N)-c2c(nn(C)c2C#N)CN(C)C(=O)c2ccc(F)cc21,0
6,NC(=O)c1cc(-c2ccccc2)cc2c(C3CCNCC3)c[nH]c12 [GSK301362],0
7,C=CC(=O)Nc1cc2c(Nc3ccc(F)c(Cl)c3)ncnc2cc1OCCCN1CCOCC1 [GW781483],0
8,CCn1c(-c2nonc2N)nc2c(C#CC(C)(C)O)nc(OCCN)cc21.Cl.Cl [GSK902056],0
9,Cc1n[nH]c2ccc(-c3cc(OC[C@@H](N)Cc4ccccc4)cnc3-c3ccoc3)cc12.O=C(O)C(F)(F)F.O=C(O)C(F)(F)F [GSK507358],0
10,Cl.Cl.NC[C@H](CC1CCCCC1)NC(=O)c1cc(Br)c(-c2ccnc3[nH]ccc23)s1 [GSK1581427],0
11,COc1ccc(C[C@@H](CN)NC(=O)c2cc(Br)c(-c3ccnc4[nH]ccc34)s2)cc1.Cl.Cl [GSK1389063],27
12,Cl.Oc1cc(-c2nc(-c3ccccc3)[nH]c2-c2ccncc2)ccc1Cl [SB-386023],12
13,Nc1nc(Nc2ccccc2)cc(-c2ccc3c(N)n[nH]c3c2)n1 [GSK2225749],0
14,O=C(NCCCN1CCOC1=O)c1cnc(NCc2cc(Cl)ccc2Cl)nc1NC1CCCC1,4

# System: PLK4
# Conditions: concentration: 1 μM,replicates: in singlicate; n = 1
row,Structure (SMILES),%Inh [%]
1,CNC(=O)c1ccccc1Sc1ccc2c(/C=C/c3ccccn3)n[nH]c2c1,97.7
2,O=C(NCCNc1ccnc(NCc2ccc(F)cc2)n1)c1cc2ccccc2s1 [GSK1379944],74
3,CN(C)CCOc1ccc(-c2cc(-c3c[nH]nc3-c3ccccn3)ccn2)cc1 [GW835314],2
4,Cc1cc(C(=O)Nc2ccc(Oc3ccc4nc(NC(=O)C5CC5)cn4n3)cc2)nn1-c1ccccc1,0
5,Cc1ccc(-n2nc(C(C)(C)C)cc2NC(=O)Nc2ccc(OCCN3CCOCC3)c3ccccc23)cc1 [GW839464],2
6,CCN(CC)CCCCNc1ncc2cc(-c3c(Cl)cccc3Cl)c(NC(=O)NC(C)(C)C)nc2n1,13
7,CCN(CC)CCOc1ccc(Nc2ncc3cc(-c4c(Cl)cccc4Cl)c(=O)n(C)c3n2)cc1 [SB-601273],30
8,Cc1cc2cn[nH]c2cc1-c1cccc2c(N)c(C(N)=O)nnc12,51
9,CC(C)Nc1cc(-c2ccc3c(N)n[nH]c3c2)nc(N)n1 [GSK2221681],0
10,C[C@@H](Oc1cc(-c2cnn(C3CCNCC3)c2)cnc1N)c1c(Cl)ccc(F)c1Cl,88
11,Cl.Cl.Nc1nc(-c2ccc3c(N)n[nH]c3c2)cc(N2CCCC(NC(=O)c3ccccc3)C2)n1 (centres unmarked) [GSK2286775],16
12,CC(C)N1C(=O)Cc2cc(Nc3ncc(C(F)(F)F)c(NCc4cccc(S(C)(=O)=O)c4)n3)ccc21,67
13,Cl.Cl.NC[C@H](Cc1ccc(C(F)(F)F)cc1)NC(=O)c1cc(Br)c(-c2ccnc3[nH]ccc23)s1 [GSK1487252],8
14,C[C@@H]1CCN(C(=O)CC#N)C[C@@H]1N(C)c1ncnc2[nH]ccc12,0
15,CN(C)CC(O)COc1ccc(Nc2nccc(-c3cnn4nc(N5CCOCC5)ccc34)n2)cc1 (centres unmarked) [GW767488],63
16,Cc1occc1-c1nc(N)c(OC[C@@H](N)Cc2c[nH]c3ccccc23)cc1-c1cc2c(C)n[nH]c2cn1 [GSK1660450],0
17,Cc1ccc2c(-c3ccncc3)c(-c3ccc(F)cc3)nn2c1.Cl [GW461484],0
18,C[C@H]1Oc2cc(cnc2N)-c2c(nn(C)c2C#N)CN(C)C(=O)c2ccc(F)cc21,97.9
19,NC(=O)c1cc(-c2ccccc2)cc2c(C3CCNCC3)c[nH]c12 [GSK301362],0
20,C=CC(=O)Nc1cc2c(Nc3ccc(F)c(Cl)c3)ncnc2cc1OCCCN1CCOCC1 [GW781483],26
21,CCn1c(-c2nonc2N)nc2c(C#CC(C)(C)O)nc(OCCN)cc21.Cl.Cl [GSK902056],3
22,Cc1n[nH]c2ccc(-c3cc(OC[C@@H](N)Cc4ccccc4)cnc3-c3ccoc3)cc12.O=C(O)C(F)(F)F.O=C(O)C(F)(F)F [GSK507358],0
23,Cl.Cl.NC[C@H](CC1CCCCC1)NC(=O)c1cc(Br)c(-c2ccnc3[nH]ccc23)s1 [GSK1581427],15
24,COc1ccc(C[C@@H](CN)NC(=O)c2cc(Br)c(-c3ccnc4[nH]ccc34)s2)cc1.Cl.Cl [GSK1389063],34
25,Cl.Oc1cc(-c2nc(-c3ccccc3)[nH]c2-c2ccncc2)ccc1Cl [SB-386023],17
26,Nc1nc(Nc2ccccc2)cc(-c2ccc3c(N)n[nH]c3c2)n1 [GSK2225749],6
27,O=C(NCCCN1CCOC1=O)c1cnc(NCc2cc(Cl)ccc2Cl)nc1NC1CCCC1,17
